Measurements: PubChem BioAssay (EPA / NIEHS)
“And” between values parts separate entries of the source, which are not always exact repeats. Identical values can stand only once. Records with an inconclusive call do not appear. The source made the active and inactive calls. How the source made its calls, unless noted: active means hit-call score of the fitted dose curve at least 0.9, where 1 is the maximum; inactive means score below 0.9.

molecular target: Ratio of Nucleoli Translocation and Cytoplasm, AR (gene 367) (UniProt P10275); assay: UPITT_HCI_U2OS_AR_TIF2_Nucleoli_Cytoplasm_Ratio_Agonist: University of Pittsburgh U2OS Androgen Receptor-Transcriptional Intermediary Factor 2 (AR-TIF2) Agonism High Content Imaging Assay for Ratio of Nucleoli Translocation and Cytoplasm (AID 2284000; active means hit-call score of the fitted dose curve at least 0.9, where 1 is the maximum;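 further: hits raise the red nucleolar to cytoplasm ratio above vehicle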)
Summary of the method: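 U2OS cells expressing RFP-tagged human AR and GFP-tagged TIF2 were imaged by high-content fluorescence microscopy. The endpoint is the ratio of nucleolar to cytoplasmic red fluorescence, fitted for gain of signal relative to DMSO. Concentration-response spanned 0.195 to 50 uM final (0.5% DMSO).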

Sequence of Ratio of Nucleoli Translocation and Cytoplasm, AR (gene 367) (P10275 whole entry, looked up): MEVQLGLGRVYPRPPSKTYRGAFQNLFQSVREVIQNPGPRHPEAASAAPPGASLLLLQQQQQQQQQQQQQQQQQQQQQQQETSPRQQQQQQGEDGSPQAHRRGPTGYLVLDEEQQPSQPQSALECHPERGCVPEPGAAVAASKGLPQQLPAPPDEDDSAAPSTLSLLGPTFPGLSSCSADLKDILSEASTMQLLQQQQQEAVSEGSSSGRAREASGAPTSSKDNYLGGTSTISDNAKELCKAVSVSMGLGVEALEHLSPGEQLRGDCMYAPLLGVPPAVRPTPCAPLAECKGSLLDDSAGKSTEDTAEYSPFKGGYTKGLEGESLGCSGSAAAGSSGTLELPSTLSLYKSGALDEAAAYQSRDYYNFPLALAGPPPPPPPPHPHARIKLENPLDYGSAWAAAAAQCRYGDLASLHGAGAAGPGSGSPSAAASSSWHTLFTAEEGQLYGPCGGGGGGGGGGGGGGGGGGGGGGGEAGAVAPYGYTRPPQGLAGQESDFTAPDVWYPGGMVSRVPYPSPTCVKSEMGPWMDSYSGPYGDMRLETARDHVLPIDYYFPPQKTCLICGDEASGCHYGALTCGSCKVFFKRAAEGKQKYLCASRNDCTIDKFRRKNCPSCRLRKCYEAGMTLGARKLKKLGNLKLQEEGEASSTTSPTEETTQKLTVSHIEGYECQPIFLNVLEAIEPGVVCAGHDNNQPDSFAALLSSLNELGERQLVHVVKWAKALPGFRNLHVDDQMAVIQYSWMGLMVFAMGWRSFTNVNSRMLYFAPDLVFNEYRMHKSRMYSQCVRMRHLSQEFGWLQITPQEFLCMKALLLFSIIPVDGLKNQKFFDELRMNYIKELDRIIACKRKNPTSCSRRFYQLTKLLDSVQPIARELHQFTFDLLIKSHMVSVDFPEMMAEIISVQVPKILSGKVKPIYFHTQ

| Compound | outcome | AC50 |
| --- | --- | --- |
| Cc1cccc(C)n1 | inactive |  |
| O=C1C=CC(=O)N1c1ccccc1 | inactive |  |
| CCCCCCCCCCCCC[N+](C)(C)Cc1ccccc1 | inactive |  |
| CCN=c1cc2oc3cc(NCC)c(C)cc3c(-c3ccccc3C(=O)OCC)c-2cc1C |  | 13.6 µM (active) |
| C[C@]12CC[C@H]3C(=CCc4cc(O)ccc43)[C@@H]1CCC2=O | inactive |  |
| CCCCCCCC/C=C\CCCCCCCC(=O)OCC(O)CO (centres undefined) | inactive |  |
| CCc1ccc(C)nc1 | inactive |  |
| CCCCCCCCCc1ccc(OCCO)cc1 |  | 75.5 µM (active) |
| CCN=C1C=CC(=C(c2ccc(N(CC)CC)cc2)c2ccc(N(CC)CC)cc2)c2ccccc21 | inactive |  |
| F[Si-2](F)(F)(F)(F)F | inactive |  |
| COCCOCCC[Si](C)(O[Si](C)(C)C)O[Si](C)(C)C | inactive |  |
| CCCCCCCCCCCCCC[P+](CCCC)(CCCC)CCCC | inactive |  |
| CC1CCCCC1 | inactive |  |

test system: not listed separately; assay: CCTE_Harrill_HTTr_Viability_MCF7: CCTE's 6-hour Cell Viability Assessment for the High-Throughput Transcriptomics (HTTr) Platform, in MCF-7 cells cultured in DMEM + 10% fetal bovine serum, Harrill Lab (AID 2284010)
Summary of the method: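 Membrane integrity was scored by high-content imaging of propidium iodide dye exclusion after a 6 h exposure across an eight-point dilution series. Data were fitted bidirectionally relative to DMSO as negative control and baseline.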

| Compound | outcome | AC50 |
| --- | --- | --- |
| Cc1cccc(C)n1 | inactive |  |
| CN(N=O)C(=O)N[C@@H]1[C@@H](O)[C@H](O)[C@@H](CO)O[C@@H]1O | inactive |  |
| CCCCCCCCn1sc(Cl)c(Cl)c1=O | inactive |  |
| CCCCCCCCCCCCC[N+](C)(C)Cc1ccccc1 | inactive |  |
| CCN=c1cc2oc3cc(NCC)c(C)cc3c(-c3ccccc3C(=O)OCC)c-2cc1C |  | 214 nM (active) and 159 nM (active) |
| CC(C)(C)c1cc(CCC(=O)OCC(COC(=O)CCc2cc(C(C)(C)C)c(O)c(C(C)(C)C)c2)(COC(=O)CCc2cc(C(C)(C)C)c(O)c(C(C)(C)C)c2)COC(=O)CCc2cc(C(C)(C)C)c(O)c(C(C)(C)C)c2)cc(C(C)(C)C)c1O | inactive |  |
| C[C@]12CC[C@H]3C(=CCc4cc(O)ccc43)[C@@H]1CCC2=O | inactive |  |
| Cc1cc(=O)[nH]c(C(C)C)n1 | inactive |  |
| CCCCC(CC)COC(=O)c1ccc(N(C)C)cc1 (centres undefined) | inactive |  |
| Brc1ccccn1 | inactive |  |
| O=S(=O)(O)c1ccc(Cl)cc1 | inactive |  |
| CSc1ccc(O)cc1C | inactive |  |
| Cc1ccc(O)c(-n2nc3ccccc3n2)c1 | inactive |  |
| CCCCCCCCCCCCCCCCC | inactive |  |
| CSc1ccc(Cl)cc1 | inactive |  |
| Cc1cnccn1 | inactive |  |
| CCc1ccc(C)nc1 | inactive |  |
| CCCCCCCCCc1ccc(OCCO)cc1 | inactive |  |
| CCC(Cc1c(I)cc(I)c(N)c1I)C(=O)O (centres undefined) | inactive |  |
| CCN=C1C=CC(=C(c2ccc(N(CC)CC)cc2)c2ccc(N(CC)CC)cc2)c2ccccc21 | inactive |  |
| O=C(c1ccccc1)c1ccc(O)cc1O | inactive |  |
| CCCCCCCC/C=C\CCCCCCCC(=O)N(C)CC(=O)O | inactive |  |
| CC(=O)CCC(C)C | inactive |  |
| CCOC(=O)C1CC(=O)C(=C(O)C2CC2)C(=O)C1 (centres undefined) | inactive |  |
| CN(C)C(C)(C)CO | inactive |  |
| CC1CCCCC1 | inactive |  |
